For some of these results: Results with a measured potency or affinity are listed apart. The source made the active and inactive calls. Unless noted, the rule behind the calls is not given here.
Legend:
[1] = antimalarial activity against Dd2 strain (AID 2302;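 active = growth inhibition above 50% at the single 2 µM test dose, taken to imply half-maximal potency below 2 µM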;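 note: 0% = DMSO untreated growth and 100% = chloroquine plus artemisinin killed control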); details: P. falciparum Dd2 in RBCs, LDH growth readout, 72 h; at 2 µM; hits give high values
[2] = human hepatoma cell viability loss – ATP luminescence, cytotoxicity control for P. falciparum antimalarial project, primary screen (AID 2303;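 active = inhibition above 50%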;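 note: 0% = DMSO wells and 100% = digitonin-killed cells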); details: HepG2 viability, 24-48 h, at 10 µM, hits give high values
[3] = molecular target: L-lactate dehydrogenase (Plasmodium falciparum (isolate CDC / Honduras)) (UniProt Q27743); test: PfLDH activity inhibition – cell lysate, 3D7 strain, counter-screen for P. falciparum growth inhibition project (AID 2304);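 note: 0% = vehicle and 100% = reference inhibitor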; details: P. falciparum 3D7 crude extract, LDH APAD/NBT absorbance; at 2 µM; hits give high values
Sequence of L-lactate dehydrogenase (Plasmodium falciparum (isolate CDC / Honduras)) (Q27743 whole entry, looked up): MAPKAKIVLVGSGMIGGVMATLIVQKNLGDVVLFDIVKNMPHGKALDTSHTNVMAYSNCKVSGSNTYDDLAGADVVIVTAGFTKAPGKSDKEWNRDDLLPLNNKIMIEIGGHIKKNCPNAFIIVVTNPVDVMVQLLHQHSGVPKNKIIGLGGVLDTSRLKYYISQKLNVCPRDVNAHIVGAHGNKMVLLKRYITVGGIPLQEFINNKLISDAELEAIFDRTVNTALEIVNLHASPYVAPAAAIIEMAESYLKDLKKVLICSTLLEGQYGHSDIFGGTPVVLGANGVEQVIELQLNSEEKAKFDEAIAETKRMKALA

[4] = inhibition of 3D7 malaria parasite growth – strain 3D7 (AID 2306);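 note: 0% = DMSO wells and 100% = chloroquine plus artemisinin control wells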; details: P. falciparum 3D7 erythrocytic growth, LDH absorbance, 72 h; at 2 µM; hits give high values
[5] = molecular target: Calcium-dependent protein kinase 1 (Plasmodium falciparum (isolate 3D7)) (UniProt P62344); test: PfCDPK1 kinase inhibitors, biochemical, TCAMS library (AID 1159585; cut-off not given, nearly all actives have IC50 up to about 0.98 µM;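 note: inhibitors leave more ATP so luminescence rises with inhibition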); details: recombinant PfCDPK1, Kinase-Glo ATP depletion luminescence
Sequence of Calcium-dependent protein kinase 1 (Plasmodium falciparum (isolate 3D7)) (P62344 whole entry, looked up): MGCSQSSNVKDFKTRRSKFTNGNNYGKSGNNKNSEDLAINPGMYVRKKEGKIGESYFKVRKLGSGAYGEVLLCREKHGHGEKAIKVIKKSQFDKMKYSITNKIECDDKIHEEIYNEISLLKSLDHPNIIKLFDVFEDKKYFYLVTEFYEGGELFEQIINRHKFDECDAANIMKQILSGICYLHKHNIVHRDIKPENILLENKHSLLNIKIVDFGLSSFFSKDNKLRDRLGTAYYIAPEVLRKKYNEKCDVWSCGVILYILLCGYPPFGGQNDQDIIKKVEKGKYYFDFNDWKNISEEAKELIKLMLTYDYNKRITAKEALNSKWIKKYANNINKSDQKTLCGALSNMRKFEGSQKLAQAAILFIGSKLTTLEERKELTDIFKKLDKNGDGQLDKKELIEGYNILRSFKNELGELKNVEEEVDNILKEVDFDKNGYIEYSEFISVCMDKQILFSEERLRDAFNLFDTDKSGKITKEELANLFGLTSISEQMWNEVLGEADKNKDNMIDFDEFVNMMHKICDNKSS

[6] = molecular target: Plasmodium falciparum protein kinase 6 (PK6, PF3D7_1337100) (UniProt Q8IDW1); test: PfPK6 kinase inhibitors, biochemical, TCAMS library (AID 1159586); details: recombinant PfPK6, Kinase-Glo ATP depletion luminescence
Sequence of Plasmodium falciparum protein kinase 6 (PK6, PF3D7_1337100) (Q8IDW1 1-305): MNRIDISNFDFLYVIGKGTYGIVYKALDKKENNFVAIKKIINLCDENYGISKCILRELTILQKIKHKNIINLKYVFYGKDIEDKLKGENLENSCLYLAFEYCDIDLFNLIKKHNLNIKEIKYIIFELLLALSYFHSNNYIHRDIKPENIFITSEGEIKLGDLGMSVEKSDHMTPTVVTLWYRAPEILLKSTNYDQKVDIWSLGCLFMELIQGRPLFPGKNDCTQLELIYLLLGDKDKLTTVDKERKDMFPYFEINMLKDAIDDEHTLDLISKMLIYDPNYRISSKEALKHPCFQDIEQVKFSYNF

[7] = molecular target: Protein kinase 7 (PK7), Plasmodium falciparum 3D7 (PF3D7_0213400) (UniProt Q7YTF7); test: inhibition of Plasmodium PK7 catalytic activity – biochemical, TCAMS antimalarial set, Kinase-Glo luminescence (AID 1159587); details: recombinant PfPK7, Kinase-Glo ATP depletion luminescence
Sequence of Protein kinase 7 (PK7), Plasmodium falciparum 3D7 (PF3D7_0213400) (Q7YTF7 1-343): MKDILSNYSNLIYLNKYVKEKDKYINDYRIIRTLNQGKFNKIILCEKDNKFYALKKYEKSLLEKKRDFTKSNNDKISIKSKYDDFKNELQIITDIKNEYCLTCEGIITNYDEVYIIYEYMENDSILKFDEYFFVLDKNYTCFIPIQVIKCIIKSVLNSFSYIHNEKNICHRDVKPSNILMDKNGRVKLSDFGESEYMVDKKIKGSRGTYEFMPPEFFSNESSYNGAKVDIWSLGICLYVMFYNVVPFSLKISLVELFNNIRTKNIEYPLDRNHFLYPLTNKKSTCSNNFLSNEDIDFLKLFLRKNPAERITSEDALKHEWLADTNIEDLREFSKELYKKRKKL

[8] = molecular target: Calcium-dependent protein kinase 4 (Plasmodium falciparum (isolate 3D7)) (UniProt Q8IBS5); test: PfCDPK4 kinase inhibitors, biochemical, TCAMS library (AID 1159588; cut-off not given, nearly all actives have IC50 up to about 0.91 µM); details: recombinant PfCDPK4, Kinase-Glo ATP depletion luminescence
Sequence of Calcium-dependent protein kinase 4 (Plasmodium falciparum (isolate 3D7)) (Q8IBS5 whole entry, looked up): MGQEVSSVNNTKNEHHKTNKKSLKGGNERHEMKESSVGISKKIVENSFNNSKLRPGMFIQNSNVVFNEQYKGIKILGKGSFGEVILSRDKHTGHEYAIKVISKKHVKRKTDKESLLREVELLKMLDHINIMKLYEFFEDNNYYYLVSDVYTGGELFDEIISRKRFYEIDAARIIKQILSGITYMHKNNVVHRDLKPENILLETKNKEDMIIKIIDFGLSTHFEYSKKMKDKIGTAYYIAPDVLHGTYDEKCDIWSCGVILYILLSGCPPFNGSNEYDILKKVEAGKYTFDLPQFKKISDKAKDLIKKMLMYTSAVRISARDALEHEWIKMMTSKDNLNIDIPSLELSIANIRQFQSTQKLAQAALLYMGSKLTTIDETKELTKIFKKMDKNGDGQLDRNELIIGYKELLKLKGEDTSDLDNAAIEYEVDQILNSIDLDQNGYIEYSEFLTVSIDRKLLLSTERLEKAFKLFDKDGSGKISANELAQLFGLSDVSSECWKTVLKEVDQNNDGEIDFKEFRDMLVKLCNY

CC(=O)NC1=NC(C)(C)N(OCCCOc2ccc(Cl)c(Cl)c2)C(NC(C)=O)=N1
inactive: inhibition [3] 0% | outcome [5] | outcome [6] | outcome [7] | outcome [8]
active: growth inhibition [1] 94% | inhibition [2] 65% | growth inhibition [4] 96%

COc1ccccc1C1CCN(C2CCC(NC(=O)/C=C/c3ccc(OC(F)(F)F)cc3)CC2)CC1 (stereo not given)
active: inhibition [2] 65% | growth inhibition [4] 82%
inactive: growth inhibition [1] 11% | inhibition [3] -3% | outcome [5] | outcome [6] | outcome [7] | outcome [8]

Cn1cncc1C(=O)Nc1cccc(-c2csc(-c3nc4ccccc4[nH]3)c2)c1
active: growth inhibition [1] 64% | growth inhibition [4] 102%
inactive: inhibition [2] 15% | inhibition [3] -3% | outcome [5] | outcome [6] | outcome [7] | outcome [8]

CC1(C)[C@H]2CC[C@@H](CNc3nc(NCCc4cnc[nH]4)nc(NCc4cc(F)ccc4F)n3)[C@@H]1C2
active: growth inhibition [1] 91% | growth inhibition [4] 100%
inactive: inhibition [2] 0% | inhibition [3] 6% | outcome [5] | outcome [6] | outcome [7] | outcome [8]

COc1ccccc1C1CCN(Cc2csc(NC(=O)c3ccc(-c4ccc(C(F)(F)F)cc4)cc3)n2)CC1
active: inhibition [2] 62% | growth inhibition [4] 85%
inactive: growth inhibition [1] 23% | inhibition [3] -2% | outcome [5] | outcome [6] | outcome [7] | outcome [8]

CCOc1ccc(C2CCN(CCCCNC(=O)c3ccc(NC(=O)c4ccc(Cl)cc4)cc3)CC2)c(CC)c1
active: growth inhibition [1] 64% | growth inhibition [4] 100%
inactive: inhibition [2] 44% | inhibition [3] -4% | outcome [5] | outcome [6] | outcome [7] | outcome [8]

Cc1cccc2[nH]c(-c3ccc(-c4ccc(CNCCc5ccncc5)cc4)cc3)nc12
active: growth inhibition [1] 98% | growth inhibition [4] 100%
inactive: inhibition [2] 34% | inhibition [3] 0% | outcome [5] | outcome [6] | outcome [7] | outcome [8]

COc1ccc(/C=C/C(=O)Nc2ccc(-c3ccncc3)cc2)cc1CCCN(C)C
inactive: inhibition [2] 3% | inhibition [3] 1% | outcome [5] | outcome [6] | outcome [7] | outcome [8]
active: growth inhibition [1] 86% | growth inhibition [4] 102%

COc1ccc(N2C(N)=NC(N)=NC2(C)C)cc1OC
active: growth inhibition [4] 95%
inactive: growth inhibition [1] -4% | inhibition [2] 13% | inhibition [3] -2% | outcome [5] | outcome [6] | outcome [7] | outcome [8]

CCOc1ccc(-c2nonc2NC(=O)CC(C)C)cc1OCC
inactive: growth inhibition [1] 37% | inhibition [2] -1% | inhibition [3] 6% | outcome [5] | outcome [6] | outcome [7] | outcome [8]
active: growth inhibition [4] 92%

O=C(NCC1CCN(CCN2CCC(c3cn(CCO)c4ccccc34)CC2)CC1)c1ccc(-c2ccc(C(F)(F)F)cc2)cc1
inactive: inhibition [3] 0% | outcome [5] | outcome [6] | outcome [7] | outcome [8]
active: growth inhibition [1] 100% | inhibition [2] 100% | growth inhibition [4] 101%

CN1CCN(c2cc(NC(=O)Nc3cccc(Cl)c3Cl)ccc2Cl)CC1
active: growth inhibition [4] 102%
inactive: growth inhibition [1] 21% | inhibition [2] 2% | inhibition [3] 2% | outcome [5] | outcome [6] | outcome [7] | outcome [8]

COC(=O)c1cccc(CNCc2cccc(-c3ccc(-c4nc5c(C)cccc5[nH]4)s3)c2)c1
inactive: inhibition [2] -4% | inhibition [3] 1% | outcome [5] | outcome [6] | outcome [7] | outcome [8]
active: growth inhibition [1] 65% | growth inhibition [4] 103%

CO/C(=C\C=C\c1cc2cc(Cl)c(Cl)cc2[nH]1)C(=O)NC1CCN(CCCc2ccccc2)CC1
active: growth inhibition [1] 75% | inhibition [2] 59% | growth inhibition [4] 93%
inactive: inhibition [3] 0% | outcome [5] | outcome [6] | outcome [7] | outcome [8]

COc1ccc2nccc(NN=Cc3ccccc3)c2c1
inactive: inhibition [2] -2% | inhibition [3] -1% | outcome [5] | outcome [6] | outcome [7] | outcome [8]
active: growth inhibition [1] 99% | growth inhibition [4] 101%

COC(=O)C(NC(=O)c1ccc(-c2ccc(-c3nc4ccccc4[nH]3)s2)cc1)c1ccc(O)cc1 (stereo not given)
active: inhibition [2] 99% | growth inhibition [4] 83%
inactive: growth inhibition [1] 49% | inhibition [3] 3% | outcome [5] | outcome [6] | outcome [7] | outcome [8]

COc1ccc(CNCCCCCNCc2ccc(Cl)c(Cl)c2)cc1Cl
inactive: growth inhibition [1] 43% | inhibition [2] 42% | inhibition [3] 0% | outcome [5] | outcome [6] | outcome [7] | outcome [8]
active: growth inhibition [4] 98%

Cn1c(NC2CCN(CC3CCN(C(=O)/C=C/c4ccc(Cl)c(Cl)c4)CC3)CC2)nc2ccccc21
inactive: inhibition [3] 3% | outcome [5] | outcome [6] | outcome [7] | outcome [8]
active: growth inhibition [1] 100% | inhibition [2] 99% | growth inhibition [4] 101%

Cc1cc(Nc2ccc(OCc3ccccc3Cl)cc2)c2cc(Cl)ccc2n1
inactive: inhibition [2] 33% | inhibition [3] 5% | outcome [5] | outcome [6] | outcome [7] | outcome [8]
active: growth inhibition [1] 58% | growth inhibition [4] 100%

O=C(/C=C/c1ccc(Cl)c(Cl)c1)N1CCC(CCN2CCC(c3nc4ccc(O)cc4[nH]3)CC2)CC1
inactive: inhibition [2] 42% | inhibition [3] 4% | outcome [5] | outcome [6] | outcome [7] | outcome [8]
active: growth inhibition [1] 60% | growth inhibition [4] 100%
